Hit rate of the full screen: of about 100,000 compounds, about 930 (0.93%) were called active. No stated cut-off is given here; in the data, active means inhibition mostly above about 56% (no sharp cut-off); inactive means mostly below about 77%. Many of the other results were omitted from the sample, so actives are more common in it than they were.
Target: Salicylate synthase (Mycobacterium tuberculosis (strain CDC 1551 / Oshkosh)) (UniProt P9WFX0)
Assay: MbtI salicylate synthase inhibitors, primary screen, biochemical, fluorescence intensity (AID 493033)
Details: purified MbtI enzyme, fluorescence intensity read-out, active compounds read high, concentration not given here

Salicylate synthase (Mycobacterium tuberculosis (strain CDC 1551 / Oshkosh)), sequence (P9WFX0 whole entry, looked up): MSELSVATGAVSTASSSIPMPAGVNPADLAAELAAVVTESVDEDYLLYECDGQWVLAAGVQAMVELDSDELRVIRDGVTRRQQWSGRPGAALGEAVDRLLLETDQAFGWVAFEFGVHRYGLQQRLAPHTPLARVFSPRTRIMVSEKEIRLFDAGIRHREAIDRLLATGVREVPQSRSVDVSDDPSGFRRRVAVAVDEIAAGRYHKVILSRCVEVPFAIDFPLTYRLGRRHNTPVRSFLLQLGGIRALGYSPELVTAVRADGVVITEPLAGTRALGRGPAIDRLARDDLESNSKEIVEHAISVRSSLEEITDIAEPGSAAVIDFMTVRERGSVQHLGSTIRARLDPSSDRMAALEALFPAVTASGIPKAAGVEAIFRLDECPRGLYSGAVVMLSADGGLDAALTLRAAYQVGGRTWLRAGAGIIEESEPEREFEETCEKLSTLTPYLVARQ

Compound | inhibition
CC(C)c1n[nH]c(=S)n1N | 96.5% (active)
COc1ccc(Cc2n[nH]c(=S)n2NC(=O)Nc2ccc(C)cc2)cc1 | 92.9% (active)
CCn1c(O)c(/C=N/N=C2/C(=O)N(C)c3ccccc32)c(=O)n(CC)c1=S | 7.05% (inactive)
O=C(c1ccco1)N1CCCCCCC1 | -14.8% (inactive)
O=c1cc(CN2CCN(Cc3ccccc3)CC2)nc2sccn12 | 12% (inactive)
C=C(C)CNC(=S)N1CCNCC1 | -14.4% (inactive)
CC(C)Cn1c(SCc2nnc(-c3ccccc3)o2)nnc1-c1ccccc1F | -1.55% (inactive)
C=CCn1c(SCC(=O)c2ccc(N(C)S(C)(=O)=O)cc2)nnc1C1CCCCC1 | 0.8% (inactive)
O=C1CN(C(=O)C2COc3ccccc3O2)c2ccccc2N1 (stereo not given) | -23.2% (inactive)
CNC(=O)O/N=C/c1nn(C(C)=O)cc1Br | 2.45% (inactive)
CCc1ccccc1NC(=O)CSc1nc2c(c(=O)[nH]1)CCC2 | 9.6% (inactive)
Cc1onc(-c2ccccc2)c1C(=O)Sc1ccc(C(F)(F)F)cn1 | 94.8% (active)
CCCN(CC1CC1)Cn1c(=S)sc2ccccc21 | 65.8% (active)
CCc1ccc(N(C(C)=O)c2nc(CSc3nnc4n3CCCCC4)cs2)cc1 | -11.7% (inactive)
Cc1nn2c(=O)/c(=C/c3ccccc3)sc2nc1=O | -1.65% (inactive)
CC1=C(C(=O)Nc2cccc(C(F)(F)F)c2)C(c2ccc3c(c2)OCO3)NC(=O)N1 (stereo not given) | 5.1% (inactive)
O=C(O)Cc1cn(-c2ccccc2)nc1-c1cccs1 | -32.5% (inactive)
O=C(CSc1nccn1-c1ccc(F)cc1)Nc1ccccc1 | 9.1% (inactive)
CN(C(=O)CSc1cccc[n+]1[O-])C1CCCCC1 | 2.9% (inactive)
CC(C)n1c(-c2ccncc2)n[nH]c1=S | 93.6% (active)
O=C(CSc1nnc(-c2ccncc2)n1-c1ccccc1)Nc1ccccc1 | 0.45% (inactive)
COc1cccc(N2C(=O)/C(=C/c3ccsc3)C(=O)NC2=S)c1 | 29.9% (inactive)
O=C(CSc1nnc2n1CCCCC2)N(Cc1cccs1)c1ccc2c(c1)OCCO2 | -10.9% (inactive)
Cc1ccc(-c2nnc(SCc3c(C)cc(C)cc3C)o2)cc1 | -3.75% (inactive)

Compound | inhibition
O=C(CS(=O)(=O)c1ccccc1)Nc1ccccc1O | -1.55% (inactive)
CCCc1cc2c(cc1N)OCO2 | 13.3% (inactive)
Cc1ccc(NC(N)=O)cc1 | -7.15% (inactive)
COc1ccc(C#N)cc1 | -8.8% (inactive)
Nc1nnc(SCc2ccccc2)s1 | 38.8% (inactive)
O=C(CNCCCN1CCOCC1)Nc1cccc(C(F)(F)F)c1 | 14.8% (inactive)
CCOC(=O)N1CCN(C(=O)COC(=O)c2cccc(S(C)(=O)=O)c2)CC1 | -7.25% (inactive)
CCCc1cc(=O)[nH]c(SCc2ccc(C#N)cc2)n1 | -3.9% (inactive)
CC(=O)OC1=C(Sc2ccc(Cl)cc2)C(=O)CCC1 | 59.8% (active)
CCN1CCN(CCCNC(=S)Nc2ccc3nc(N4CCN(CC)CC4)cc(C)c3c2)CC1 | 35.8% (inactive)
CCOc1cccc2sc(NC(C)=O)nc12 | 17.4% (inactive)
CSc1cc(-c2ccc(F)cc2)nn1S(=O)(=O)c1cccc(C(F)(F)F)c1 | -4.6% (inactive)
CC(C)n1nc(C(N)=O)c2ccccc2c1=O | 14.1% (inactive)
CCCCn1c2c(c(=O)n(C)c1=O)C(c1ccc(OC)cc1)C1=C(CCCC1=O)N2 (stereo not given) | -21% (inactive)
O=C(CSc1ccc2ccccc2c1)N1CCN(C(=O)c2ccco2)CC1 | -5.25% (inactive)
CC(OC(=O)c1ccccc1NS(=O)(=O)c1ccc2[nH]c(=O)[nH]c2c1)C(=O)N1CCCCC1 (stereo not given) | -42.9% (inactive)
CCc1ccc(N/N=C(\C#N)C(=O)N2CCN(C)CC2)cc1 | 6% (inactive)
CC(C)CN1C(=O)C=CC1=O | 80.8% (active)
CC(C)(C)c1nc(=S)[nH][nH]1 | 59.2% (active)
COC(=O)c1cccc(NC(=O)CCCN2C(=O)c3ccccc3C2=O)c1 | -11.5% (inactive)
N#Cc1ccc(NC(=O)CSc2ncn[nH]2)cc1 | 15.7% (inactive)
Cc1ccccc1NC(=O)NC(=O)CC#N | -2.55% (inactive)
CC(=O)NC(c1ccccc1)c1ccc2cccnc2c1O (stereo not given) | -4.35% (inactive)
CCOc1ccc2[nH]c(=S)sc2c1 | 81.3% (active)

Compound | inhibition
Oc1c(C(c2cccnc2)N2CCOCC2)ccc2cccnc12 (stereo not given) | 91.7% (active)
COc1cccc(CN(C)C(=O)/C=C/c2ccco2)c1OC | 9.5% (inactive)
Cc1ccccc1NC(=O)COC(=O)c1ccccc1 | 16.1% (inactive)
Oc1c(C(Nc2ccccn2)c2cccnc2)ccc2cccnc12 (stereo not given) | 28.4% (inactive)
CCn1c(C(C)C)n[nH]c1=S | 2.75% (inactive)
O=c1ccc(-c2ccc(S(=O)(=O)Nc3ccccc3)o2)n[nH]1 | 1.95% (inactive)
Cc1ccc(OCc2n[nH]c(=S)n2C2CCCCC2)c2c1CCC2 | 70.4% (active)
CCOc1ccc(OCCBr)cc1 | -5.55% (inactive)
O=C(C1CCNCC1)N1CCCCC1 | 6.4% (inactive)
CSc1ncnc2sc(-c3ccccc3)cc12 | -44.5% (inactive)
COc1ccccc1-c1nnc(Cc2ccc(F)cc2Cl)o1 | -4.2% (inactive)
Cn1c(SCc2nc(-c3cccs3)no2)nnc1-c1ccncc1 | -11.6% (inactive)
CC1CC(=O)Nc2ccccc2N1C(=O)CSc1ccccn1 (stereo not given) | -3.2% (inactive)
NC1=NC(=O)C(Cc2cccc(Cl)c2)S1 (stereo not given) | 0.55% (inactive)
COC(=O)c1ccc(CSCC(=O)Nc2ccc(C)c(C)c2)o1 | -3.9% (inactive)
CCn1c(=O)cc(SCC(=O)NC2CCCCC2)c2ccccc21 | -8.85% (inactive)
COc1cc(OC)cc(C(=O)NC(C(=O)N2CCC2)C(C)C)c1 (stereo not given) | -3.25% (inactive)
COC(=O)c1cc(Cl)cc(Cl)c1O | -95.7% (inactive)
CC(C)Sc1n[nH]c(=S)n1N | 98.2% (active)
CCOc1cc2c(cc1OCC)C(CC(=O)O)N(C(=O)Nc1ccc(OC)cc1)CC2 (stereo not given) | 26.9% (inactive)
O=C(c1ccco1)N1CCN(C(=O)c2cnn(-c3ccccc3)c2-n2cccc2)CC1 | -6.6% (inactive)
NC(=S)CC(=O)NCc1ccccc1 | 65.2% (inactive)

From PubChem BioAssay AID493033 (ICCB-Longwood Screening Facility, Harvard Medical School, 2011)
